Data on eleven molecules can be found in PubChem BioAssay (NCATS).

Values without a mark were called inactive. Calls follow the shape of the dose curve; as a rule, active = well fitted curve in the direction sought with a large enough effect; inconclusive = small, poorly fitted or top-dose-only effect, or another doubt; inactive = no such curve, though single readings can be large or run the other way.

Chain of Thyrotropin receptor (Homo sapiens) (P16473 whole entry, looked up): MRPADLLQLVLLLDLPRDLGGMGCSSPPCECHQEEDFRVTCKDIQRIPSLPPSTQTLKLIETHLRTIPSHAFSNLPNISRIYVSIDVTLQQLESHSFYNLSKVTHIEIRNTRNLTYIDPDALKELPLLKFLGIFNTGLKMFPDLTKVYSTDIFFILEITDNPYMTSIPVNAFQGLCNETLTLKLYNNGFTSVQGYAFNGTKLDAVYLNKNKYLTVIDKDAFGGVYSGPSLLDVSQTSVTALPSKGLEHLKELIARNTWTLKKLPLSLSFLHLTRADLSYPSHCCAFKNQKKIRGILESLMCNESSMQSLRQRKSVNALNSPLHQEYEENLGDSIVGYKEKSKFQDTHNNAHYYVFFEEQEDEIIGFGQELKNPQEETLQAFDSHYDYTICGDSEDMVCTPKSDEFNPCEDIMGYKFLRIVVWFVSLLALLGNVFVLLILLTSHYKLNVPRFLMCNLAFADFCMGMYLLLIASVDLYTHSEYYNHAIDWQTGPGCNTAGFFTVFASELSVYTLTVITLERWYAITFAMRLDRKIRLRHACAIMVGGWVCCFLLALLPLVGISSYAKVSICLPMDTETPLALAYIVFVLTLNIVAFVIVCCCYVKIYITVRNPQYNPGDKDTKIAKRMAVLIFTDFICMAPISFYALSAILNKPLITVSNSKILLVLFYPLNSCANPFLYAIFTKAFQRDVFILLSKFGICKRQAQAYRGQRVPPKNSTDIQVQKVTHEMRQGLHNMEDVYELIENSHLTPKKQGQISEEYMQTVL

The target in this assay is Thyrotropin receptor (Homo sapiens) (UniProt P16473). The experiment in a line: qHTS Assay for Antagonists of the Thyroid Stimulating Hormone Receptor (AID 488980). Also: 0% is about no effect. The note with it: TSHR-expressing cells, cAMP antagonist read-out; series mostly up to 57.5 µM; activity, negative = inhibition: at the top concentration. An excerpt:
TSH is an alpha/beta heterodimeric glycoprotein hormone secreted from the anterior pituitary gland which belongs to the glycoprotein hormone family. The actions of TSH are mediated by a seven-transmembrane receptor, which upon TSH binding couples preferentially to the G-alpha (s) protein (Gs), resulting in activation of adenylate cyclase and increase in cyclic adenosine 3', 5' monophosphate (cAMP). The TSH receptor (THSR) is mainly expressed in thyroid follicular cells and regulates their growth and function. This cell based assay was conducted on a TSHR transfected HEK 293 cell line, measuring cAMP stimulation using antibody-based Homogeneous Time Resolved Fluorescence (HTRF).
Our goal is to identify small molecules that will inhibit (antagonize) the thyroid-stimulating hormone receptor (TSHR), a member of the 7 transmembrane-spanning receptor (7TMR) family of cell surface receptors. TSHR-mediated hyperthyroidism is important in thyroid pathology. The development of small molecule antagonists of TSHR may lead to therapeutic approaches for TSHR-mediated hyperthyroidism caused by constitutively activating mutations or stimulating auto-antibodies associated with Graves' disease. Graves' disease is the leading cause of hyperthyroidism and is caused by autoantibodies that stimulate TSHR (TsAbs) causing thyroid growth and unregulated overproduction of thyroid hormones and existing treatments have liabilities (agranulocytosis). In addition, TSHRs are known to be expressed in multiple extrathyroidal tissues including bone, brain, kidney, testis, fat and cells of the immune system but the role of the TSHR in these tissues is not clear. Therefore, TSHR antagonists/inverse agonists could be used as probes of extrathyroidal TSHR function. Finally, TSHR inverse agonists, which are a subclass of antagonists that inhibit agonist-independent (or basal or constitutive) TSHR signaling, could be used to inhibit TSH-independent signaling in patients with recurrent or metastatic thyroid cancer who are receiving thyroid hormone to suppress TSH.
An anti cAMP antibody contains a fluorescent cryptate tag (excitation 337 nm; emission 620 nm) and the acceptor is cAMP-d2 (excitation 620 nm; emission 665 nm). When antibody and cAMP-d2 interact and are excited by a 337 nm light, a FRET occurs resulting in emission at 665 nm. The assay is competition between cAMP-d2 and cAMP (from the cell lysate). The homogeneous protocol allows for one step dispense after stimulation that is automation friendly.
Step, Parameter, Value, Description
1, Cells, 3 uL, 2000 TSHR freshly harvested cells/well 1536 TC treated White solid bottom plate (Cells resuspended in 10 mM HEPES buffered HBSS and 70 uM RO 20-1724)
2, Compound, 23 nL, Libraries and controls
3, Compound, 1 uL, EC80 TSH (4 nM final)
5, Reagent, 2 uL, cAMP antibody diluted 1:20 in lysis buffer
6, Time, 30 minutes, Room temperature
7, Detector, HTRF settings, Viewlux
With `Nc1nc(N)c2nc(CNc3ccc(C(=O)NC(CCC(=O)O)C(=O)O)cc3)cnc2n1` (stereo unspecified), the “activity, negative = inhibition” value is -0.274%. The figure for `CC(C)NCC(O)c1ccc(NS(C)(=O)=O)cc1` (stereo unspecified) is -1.18%; for `CCN1CCCC1CNC(=O)c1cc(S(N)(=O)=O)ccc1OC` (stereo unspecified) it is -1.84%. For the molecule `CCCCS(=N)(=O)CCC(N)C(=O)O` (stereo unspecified), the “activity, negative = inhibition” value was -0.339%.

For `Cc1ccc(S(=O)(=O)N[C@@H](Cc2ccccc2)C(=O)CCl)cc1`, the “activity, negative = inhibition” value is -1.98%.

Take `CCN(CC)CC#CCOC(=O)C(O)(c1ccccc1)C1CCCCC1` (stereo unspecified): the “activity, negative = inhibition” value is -0.438%. The same measure for `CC(=O)[C@H]1CC[C@H]2[C@@H]3CCC4=CC(=O)CC[C@]4(C)[C@H]3CC[C@]12C`: 0.0313%; for `COc1cc2ncnc(Nc3cccc(Cl)c3)c2cc1OC`: -1.17%. The same measure for `NC(=O)c1cccc(N)c1`: -0.852%; for `OCc1ccc(-c2nn(Cc3ccccc3)c3ccccc23)o1`: -1.66%. The same measure for `O=C(O)C1CCCN(CCC=C(c2ccccc2)c2ccccc2)C1` (stereo unspecified): -0.172%.
